Dicer processing: blocks human Dicer maturation of pre-miR-21. Q9UPY3. cat-ELCCA pre-miR-21 Dicer processing, chemiluminescence; hits give high values. z-score at 25 µM. 47,000 compounds, 6% hits. AID 1347074; in the data active = z-score above about 3, passing the limit was not always enough;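 also: higher signal means more uncleaved substrate so more Dicer inhibition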
Each line names hits and unclear results; the compound was inactive in the other large screens; ! = not confirmed by another sample. Shown is part of a subset that was picked to be rich in hits.

Cc1nn(-c2ccccc2)cc1/C=N/NC(=O)CSc1nnc(-c2ccncc2)n1-c1ccccc1	none
Clc1ccc2c(c1)CN(Cc1ccccc1)CO2	Dicer processing 3.3
Cc1cc(C)c2c(=O)[nH]c(SCC(=O)N3CCCCC3)nc2n1	Dicer processing 5.8
COc1cccc(-n2cc(-c3ccc(F)cc3)nc2SCC(C)=O)c1	none
CCO/C=C1\C(=O)N(c2ccc(C)cc2)C(=O)c2cc(OC)ccc21	none
CC(=O)N1CCN(CCn2c(C)c3c(=O)n(-c4nc5ccccc5s4)[nH]c3cc2=O)CC1	none
c1ccc2c(c1)N=C(NNC1=Nc3ccccc3SC1)CS2	Dicer processing 3.8
N#Cc1nc(COc2ccc(F)cc2)oc1NCc1cccnc1	none
O=C1C2C3c4ccccc4C(C(=O)O)(c4ccccc43)C2C(=O)N1c1ccccc1 (stereo unspecified)	none
O=C(O)c1cc(Cl)ccc1I	none
CC1CCc2c(sc3nnn(CC(=O)N4CCCC4)c(=O)c23)C1 (stereo unspecified)	none
CN(NC(=O)c1ccccc1C(=O)O)c1cc(C(F)(F)F)ccn1	none
CCCOC(=O)C1=C(C)NC2=C(C(=O)CC(C)(C)C2)C1c1cccnc1 (stereo unspecified)	none
CC1Sc2ccc(Cl)cc2C(=O)/C1=C/N(C)C (stereo unspecified)	none
COc1ccc(NC(=O)N=S2CCN(S(=O)(=O)c3ccc(Cl)cc3)CC2)cc1	none
c1cncc(-c2nc3ccccc3s2)c1	Dicer processing 5.6
Cc1nc2c(-c3ccc(Br)cc3)c(C(F)(F)F)nn2c(C)c1-c1ccccc1	none
O=[N+]([O-])c1cccc(N=C2c3ccccc3CN2c2cccc([N+](=O)[O-])c2)c1	none
O=C(O)COCC(=O)NCCN1CCNC1=O	none
C/C(Nc1ccccc1F)=C1/CCOC1=O	none
O=C(Cn1nnc(N2CCCCC2)n1)c1ccccc1	none
O=C(CSc1nnc(-c2ccccc2)o1)OCc1ccccc1	Dicer processing 3.4
Cc1cc(C)c2c(n1)sc1c(=O)n(/N=C/c3ccccc3)c(C)nc12	none
Cc1oc2cc(O)cc(O)c2c(=O)c1-c1ccccc1	none
Cc1nn2c3c(cnc2c1-c1ccc(Cl)cc1)C(=O)CC(C)C3 (stereo unspecified)	none
Cc1ccc(C(=O)CC2(O)C(=O)Nc3ccccc32)cc1 (stereo unspecified)	none
c1ccc(-c2nn3c(-c4ccccc4)nnc3c3ccccc23)cc1	Dicer processing 4.5
Cn1c(NCc2ccco2)nc2c1c(=O)n(Cc1ccccc1)c(=O)n2C	none
Oc1c(C(c2ccncc2)N2CCOCC2)cc(Cl)c2cccnc12 (stereo unspecified)	none
CNCCCN1c2ccccc2CCc2ccccc21	Dicer processing 5.6!
COc1cc2c(cc1OC)CN(S(=O)(=O)c1ccc3c(c1)CCC(C)(C)O3)CC2	none
CCOC(=O)C1=C(C)NC2=C(C(=O)CC(C)(C)C2)C1c1cccc(F)c1 (stereo unspecified)	none
N#C/C(=C\c1ccc(C(F)(F)F)cc1Cl)S(=O)(=O)c1ccc(Cl)cc1	none
CSC1=NNC(c2ccccn2)S1 (stereo unspecified)	none
Cc1csc2sc(C=NCc3cccs3)c(C)c12	none
Fc1ccc(OCc2nnc3n2N=C(c2ccc(Br)cc2)CS3)cc1	none
COc1nc(-c2ccc(Cl)cc2)ccc1-c1noc(C(C)C)n1	none
Cc1cc(=O)n(-c2nc3ccccc3[nH]2)[nH]1	Dicer processing 4.3
CCOC(=O)NC(=S)Nc1ccc(N2CC(C)OC(C)C2)cc1 (stereo unspecified)	none
CC1(C)CC(=O)C2=C(C1)OC(N)=C(C#N)C21C(=O)c2ccccc2C1=O	none
Cc1nn2c3c(cnc2c1-c1ccccc1)C(=O)CC(c1cccc(Cl)c1)C3 (stereo unspecified)	none
COc1ccc(C2C(C(=O)OC(C)C)C(=O)CC(C)(O)C2C(=O)OC(C)C)cc1 (stereo unspecified)	none
CCCN1C(=O)C2(/C(=C(/O)c3ccc(OC)cc3)C(=O)C(=O)N2CCCN(C)C)c2ccccc21 (stereo unspecified)	none
COc1ccccc1C1CCN(c2ccc(C(F)(F)F)cc2[N+](=O)[O-])CC1	none
CCOC(OCC)c1ccc(/C=C(\C#N)S(=O)(=O)c2ccccn2)cc1	none
COc1ccccc1C1Nc2ccc(C)cc2-c2cc(C)nn21 (stereo unspecified)	Dicer processing 3.5
O=C(Nc1nc2ccccc2s1)c1cc(Br)ccc1Cl	none
Cc1ccc(C)n1-c1ccc(Cl)c(C(=O)O)c1	Dicer processing 8.2
Cc1nccn1CC(=O)N1c2ccccc2Sc2ccccc21	Dicer processing 5.5
COC(=O)c1ccc(C2c3c(oc4cc(C)c(C)cc4c3=O)C(=O)N2CCCN2CCOCC2)cc1 (stereo unspecified)	none
Cc1ccc(C2Nn3c(C)nnc3SC2C(=O)Nc2ccc(C)cc2Br)cc1 (stereo unspecified)	none
CCOC(=O)c1sc2nc[nH]c(=O)c2c1C	Dicer processing 4.2
Cc1cc(C)n(-c2ccc(-n3c(C)ccc3C)cc2)n1	none
N/C(=N\C(=O)N1CCOCC1)c1ccccc1	none
CCCNC(=O)NNC(=O)C(C)n1nnc(N2CCOCC2)n1 (stereo unspecified)	none
CCNc1nc(SCC(=O)OCC)nc2sc3c(c12)CCC(C)C3 (stereo unspecified)	none
Cc1coc(C)c1C(=O)CC1(O)C(=O)N(C)c2ccccc21 (stereo unspecified)	Dicer processing 3.4
CCCCC(=O)N(c1ccc2oc(=O)sc2c1)S(=O)(=O)c1cccs1	none
COC(=O)c1ccc2c(c1)N(C)S(=O)(=O)c1cnc(SC)nc1-2	none
Cc1ccc2c(c1)NC(c1ccc(N(C)C)cc1)O2 (stereo unspecified)	none
Cc1onc(-c2ccccc2)c1C(=O)On1c(-c2ccccc2)nc2ccccc2c1=O	none
CN1C(=O)C(O)(CC(=O)c2ccc(C3CCCCC3)cc2)c2ccccc21 (stereo unspecified)	none
CC(C)(C)c1ccc(-c2nc3cc(NC(=O)c4ccc([N+](=O)[O-])o4)ccc3o2)cc1	none
Cc1cc2nccc(-c3ccc(Cl)cc3)n2n1	none
O=C1CSC(=O)N1c1ccc(C(F)(F)F)cc1	Dicer processing 3.9
CN(C)NC(=S)Nc1cccc(Cl)c1Cl	none
CCN(C(=Nc1ccc(Cl)cc1)SC)c1ccccc1	Dicer processing 3.4
Oc1ccc(Cl)cc1C1=NN2C(C1)c1ccccc1OC2c1ccncc1 (stereo unspecified)	none
CCO/C=C1\C(=O)N(c2ccccc2)C(=O)c2cc(OC)ccc21	Dicer processing 3.3
Cc1noc(-c2ccco2)c1NC(=O)NN(C)C	none
CSC(=NCc1c(Cl)cccc1Oc1ccccc1)NS(=O)(=O)c1ccccc1	none
CC(C)(C)c1ccc(-c2cc3ncnc(Nc4cccc(Cl)c4)c3s2)cc1	none
CCCCCCn1c(C(C)O)nc2ccccc21 (stereo unspecified)	none
O=C1C2C(c3ccc(F)cc3)OC3(C(=O)c4ccccc4C3=O)C2C(=O)N1C1CCCCC1 (stereo unspecified)	none
COC(=O)c1sc(N2C(=O)c3oc4cc(C)c(C)cc4c(=O)c3C2c2ccc(OC)cc2)nc1C (stereo unspecified)	none
Clc1cccc(CSc2nnc(-c3ccncc3)o2)c1	none
COc1ccc(OC)c(-c2sccc2CC(=O)O)c1	Dicer processing 3.77
S=c1[nH]c2cc(Cl)cc(Cl)c2o1	none
CCCC(NS(=O)(=O)c1cccc2nsnc12)C(=O)O (stereo unspecified)	none
Cc1cc2ncc(-c3ccnc(SCC(=O)c4ccc(Cl)cc4)n3)c(C)n2n1	none

High-throughput results as filed in PubChem BioAssay.
